In ChEMBL document CHEMBL1961873, “Compounds: GSK PKIS; Assays: Nanosyn kinase panel” (2012):

Target: T1, Rhodopsin kinase GRK7 (Homo sapiens) (UniProt Q8WTQ7)
T1 sequence (whole entry): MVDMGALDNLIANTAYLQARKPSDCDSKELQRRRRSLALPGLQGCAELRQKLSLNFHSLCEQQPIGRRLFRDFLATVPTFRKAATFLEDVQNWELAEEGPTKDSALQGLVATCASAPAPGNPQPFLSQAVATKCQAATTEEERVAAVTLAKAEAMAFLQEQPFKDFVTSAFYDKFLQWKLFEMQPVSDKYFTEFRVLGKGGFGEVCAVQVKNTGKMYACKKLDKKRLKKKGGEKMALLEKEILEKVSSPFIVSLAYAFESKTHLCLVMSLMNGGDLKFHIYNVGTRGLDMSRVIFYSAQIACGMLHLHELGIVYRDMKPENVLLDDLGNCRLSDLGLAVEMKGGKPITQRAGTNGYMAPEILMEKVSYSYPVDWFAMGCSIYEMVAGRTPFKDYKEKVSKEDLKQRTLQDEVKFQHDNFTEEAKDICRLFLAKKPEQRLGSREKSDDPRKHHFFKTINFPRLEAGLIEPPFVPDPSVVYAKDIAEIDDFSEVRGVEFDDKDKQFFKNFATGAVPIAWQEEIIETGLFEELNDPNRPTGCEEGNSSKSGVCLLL
Conditions: at 0.1 µM
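Further: reported figures are mean percent inhibition of GRK7.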

Compared with `COc1ccccc1Nc1ncc(-c2ccccc2)o1`, `Cn1cc(C=C2C(=O)Nc3cccnc32)c2ccccc21` is lower in inhibition: 10.1% for the first, 3.02% for the second.

First: CN(C)c1cc2c(Nc3ccc4nc(Cc5ccccc5)[nH]c4c3)ncnc2cn1
Second: [O-][S+]1CCN(Cc2ccc(-c3ccc4ncnc(Nc5ccc(OCc6ccccc6)c(F)c5)c4c3)o2)CC1
The inhibition of the first is higher: 20.5% for the first, 1.86% for the second.

Compared with `CCn1c(-c2nonc2N)nc2c(N3CCCC3)nccc21`, `CCn1c(-c2nonc2N)nc2c(C#CC(C)(C)O)nc(CN3CCCC3)cc21` is higher in inhibition: -7.43% for the first, -4.34% for the second.

Going from `CC1=C(C(=O)Nc2ccc3[nH]ncc3c2)C(c2ccc3ccccc3c2)CC(=O)N1` (stereo not drawn) to `CC1=C(C(=O)Nc2ccc3[nH]ncc3c2)C(c2ccc(Cl)c(Cl)c2)CC(=O)N1` (stereo not drawn), the inhibition falls from 2.64% to -1.63%.

Going from `CNC(=O)c1cncc(/C=C/c2c(Cl)cccc2Cl)c1` to `O=C1NC(=O)C(c2ccccc2Cl)=C1Nc1cccc(O)c1`, the inhibition falls from 10.6% to 1.36%.

Going from `Cc1ccc(NC(=O)c2ccnc(N3CCCC3)c2)cc1-c1ccc(C(=O)NCC2CC2)cc1` to `NS(=O)(=O)c1ccc(N/N=C2\C(=O)Nc3ccc(C(=O)NCCc4c[nH]cn4)cc32)cc1`, the inhibition rises from 5.08% to 5.2%.

Going from `O=C1NC(=O)C(N2CCc3ccccc32)=C1c1ccc(Cl)cc1` to `COc1cc2c(cc1Nc1nc(N3CCc4ccccc43)c3cc[nH]c3n1)N(C(=O)CN(C)C)CC2`, the inhibition falls from 2.29% to -0.63%.

First: COc1cc2ncn(-c3cc(OCc4ccccc4C(F)(F)F)c(C(N)=O)s3)c2cc1OC
Second: COc1cc2ncn(-c3cc(O[C@H](C)c4ccccc4Cl)c(C(N)=O)s3)c2cc1OC
The inhibition of the first is higher: 9.69% for the first, 5.01% for the second.

First: Nc1nc(-c2ccccn2)c(-c2ccc3ncccc3n2)s1
Second: NC(=O)c1ccc(-c2nc(-c3ccccn3)c(-c3ccc4c(c3)OCO4)[nH]2)cc1
The inhibition of the first is lower: 1.26% for the first, 1.63% for the second.

Compared with `O=C(Nc1n[nH]c2nc(-c3ccco3)c(Br)cc12)C1CC1`, `CN1CCC(C(=O)Nc2n[nH]c3nnc(-c4ccccc4)cc23)CC1` is higher in inhibition: 3.55% for the first, 7.52% for the second.

Compared with `COc1ccc(-c2ccncc2)cc1C(N)=O`, `COc1cc2ncn(-c3cc(O[C@@H](C)c4ccccc4Cl)c(C(N)=O)s3)c2cc1OC` is lower in inhibition: 9.86% for the first, 9.14% for the second.

Going from `Nc1ncnc2occ(-c3ccc(NC(=O)Nc4cc(C(F)(F)F)cc(C(F)(F)F)c4)cc3)c12` to `CS(=O)(=O)CCNCc1ccc(-c2ccc3ncnc(Nc4ccc(OCc5cccc(F)c5)c(C(F)(F)F)c4)c3c2)o1`, the inhibition rises from -0.71% to 3.55%.

First: Cc1nn(C)c2cc(N(C)c3ccnc(Nc4cccc(S(N)(=O)=O)c4)n3)ccc12
Second: NC(=O)c1cccc(Nc2nccc(Nc3cccc4[nH]ncc34)n2)c1
The inhibition of the first is higher: 2.2% for the first, -7.6% for the second.

Compared with `Nc1nc(-c2ccc3c(c2)C(=Cc2cc(Br)c(O)c(Br)c2)C(=O)N3)cs1`, `CC(C)=Cc1cccc2c1/C(=N/Nc1ccc(S(N)(=O)=O)cc1)C(=O)N2` is higher in inhibition: -6.85% for the first, 1.04% for the second.

First: CC(=O)Nc1cccc(C#Cc2cncnc2Nc2ccc(OCc3cccc(F)c3)c(Cl)c2)n1
Second: Fc1cccc(COc2ccc(Nc3ncnc4sc(-c5cccs5)cc34)cc2Cl)c1
The inhibition of the first is lower: 1.16% for the first, 7.27% for the second.

First: COC(=O)Nc1nc2cc(Oc3ccc(NC(=O)Nc4cccc(C(=O)O)c4)cc3)ccc2[nH]1
Second: Fc1cccc(COc2ccc(Nc3ncnc4cc(-c5ccc[nH]5)sc34)cc2Cl)c1
The inhibition of the first is lower: 1.5% for the first, 1.96% for the second.

`N#Cc1c(NC(=O)c2cccc3ccccc23)sc2c1CCCC2` gave an inhibition of 2.52%.
